The whole screen tested about 94,000 compounds, of which about 410 (0.44%) were called active.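 Rule for the calls: active = inhibition above about 30% together with a positive call from visual inspection of the well image (limit read from the data); inconclusive = inhibition above a set limit but visual check negative; inactive = inhibition not above a set limit, visual check negative.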 The list comes from a sample in which actives are over-represented; it also holds similar structures and randomly drawn compounds.
Experiment: inhibitors of IL-1B driven NFkB p65 nuclear import, primary screen, imaging, HUVEC, IL-1B stimulus, high-content imaging (AID 796);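 note: nuclear over cytoplasmic p65 intensity ratio measured by imaging; 0% = IL-1B stimulated DMSO wells and 100% = unstimulated DMSO wells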
Settings: HUVEC IL-1B NFkB p65 nuclear translocation imaging; at 2 µM; active compounds read high

inhibition, inactive:
COC(=O)c1ccc(CSc2ccc3nnc(-c4ccccc4)n3n2)o1 -0.1%
CCOc1ccc(Nc2nc(Cc3nnc(SCC(=O)NC4CCCC4)n3C)cs2)cc1 -8.9%
O=C1c2ccccc2C(=O)N1CCC(c1ccccc1)c1ccco1 (centres undefined) -2.1%
O=S1(=O)C=C(SCCN2CCCC2)c2ccccc21 -1.4%
Cc1ccc(N(CC(=O)Nc2cc(C)cc(C)c2)S(=O)(=O)c2cccc3nonc23)cc1 0.6%
Cc1cc(C)n(C(=O)CCNC(=O)c2ccccc2Cl)n1 0.3%
CC(=O)c1nn(-c2cccc(Br)c2)cc1C(=O)c1cccc2ccccc12 -11.3%
CCOc1ccc(S(=O)(=O)Nc2nc3cc(OC)ccc3s2)cc1 -6%
COc1ccc(CNCCCO)cc1OC 2.4%
Cn1c(CO)cnc1SCc1ccccc1 -4.6%
O=C(CSc1nnnn1C1CCCC1)Nc1ccc2c(c1)OCCO2 -42.7%
COc1ccc(C(=O)NC(=S)Nc2ccccc2N2CCN(S(C)(=O)=O)CC2)cc1OC -15.4%
O=C(CSc1nnc(-c2c[nH]c3ccccc23)o1)c1ccccc1 11.5%
C=CCN1C(=O)C(Cc2cccc(Cl)c2)S/C1=N/N=C/c1ccco1 (centres undefined) 6.5%
c1ccc(C(c2ccccc2)N2CCN(Cc3nnnn3C3CCCCC3)CC2)cc1 10.8%
Cc1cccc(C(=O)Nc2ccccc2N2CCN(c3ccc(F)cc3)CC2)c1 4.6%
c1ccc(COc2ccccc2CNCc2cccnc2)cc1 -12.3%
COc1cc(C(=S)N2CCOCC2)cc(OC)c1OC(=O)c1cc([N+](=O)[O-])cc([N+](=O)[O-])c1 2.4%
CCC(C)NC(=O)c1ccccc1NC(=O)c1ccccc1N(C)S(C)(=O)=O (centres undefined) -10.8%
CCOC(=O)CNC(=O)CSc1nc2cccnc2n1CC -2.1%
COC(=O)Nc1c(C)n(C)n(-c2ccccc2)c1=O -18.8%
O=C(NCCCCCCCCCNC(=O)C(F)(F)F)C(F)(F)F 8.3%
CCn1c2ccccc2c2cc(NC(=O)C/C(C)=N/NC(=O)c3ccccc3N)ccc21 -8.3%
COc1ccccc1OCc1nc2ccccc2s1 9.7%
Cc1ccc(SCC(=O)Nc2ncc(C)s2)cc1 -75.7%
Cc1cc(NC(=O)c2cccc(N3C(=O)CCC3=O)c2)no1 -4.7%
CCOC(=O)c1c(N=CN(C)C)c(C#N)c2n1CCCC2 10.8%
COc1ccccc1NC(=O)c1ccc(C)s1 -3.2%
CC1C/C(=N/NC(=O)c2cccs2)CC(C)(C)C1 (centres undefined) 25.5%
Cc1cccc(-n2nc3c(c2NC(=O)c2ccc(Br)o2)CSC3)c1C 0%
COc1ccc(/C=C(/NC(=O)c2ccc(C)cc2)c2nc3ccccc3[nH]2)cc1OC -9.9%
CCN(CC)C(=O)CSc1nc2ccccc2o1 -3.4%
O=C(COc1ccc(/C=N/NS(=O)(=O)c2ccccc2)cc1)NCCc1ccccc1 3.5%
COc1ccc(C2=NOC3(CC(=O)N(c4ccc(Cl)cc4)C3=O)C2)c(OC)c1 (centres undefined) 0.4%
CN(C(=O)CSc1nc(C2CC2)nc2ccccc12)c1nc(-c2ccccc2)cs1 6.8%
COc1cc(C(=O)NC(=S)NCc2ccco2)cc(OC)c1OC -3.4%
Cc1[nH]nc(-c2ccc(OCc3cnn(-c4ccccc4)c3)cc2O)c1Oc1ccc(Cl)cc1 -4.6%
Cc1ccccc1NC(=O)Cc1nnc(SCC(=O)N2CCN(c3ccccc3)CC2)n1C -36.6%
N#C/C(=C/c1ccc(Cl)cc1)NC(=O)c1ccccc1 0.7%
CN(CC(=O)Nc1cccc2c1CCCC2)S(=O)(=O)c1ccc(Cl)cc1 8.4%
CCN1CCN(C(=O)C2(NC(=O)Nc3cccc(F)c3)CCCCC2)CC1 9.4%
CN(NC(=O)c1ccccc1)c1nc2ccccc2nc1C(F)(F)F 12.5%
O=C1NC(c2cc3c(cc2Cl)OCO3)Oc2ccccc21 (centres undefined) -2.5%
Cc1ccccc1N1CCN(CCCOc2ccc3c(C)cc(=O)oc3c2)CC1 -2.5%
CCCNC(=S)NC1CC2CCCC(C1)N2CC(C)C (centres undefined) -10.2%
OC(c1ccccc1)c1nccn1Cc1ccccc1 (centres undefined) -26.3%
O=C(Oc1ccccc1C(=S)N1CCCCC1)c1cc([N+](=O)[O-])cc([N+](=O)[O-])c1 -5.6%
COc1ccc(F)cc1S(=O)(=O)Nc1ccc2c(c1)OCO2 -3.1%
CCOc1ccccc1NC(=O)C1CCN(S(=O)(=O)c2c(C)nn(C)c2C)CC1 13.5%
Cc1ccc(C(c2nnnn2CS(=O)(=O)c2ccc(C)cc2)N2CCC(C)CC2)cc1 (centres undefined) -0.3%
CCCOC(=O)Nc1sc2c(c1C(=O)OCC)CCC2 4.6%
COc1ccc(CC(=O)Nc2ccc(-c3nnc(-c4ccc(C)cc4)o3)cc2)cc1 -3.1%
CC1CCCCC1NC(=O)C1CCCN1S(=O)(=O)c1cccc2nsnc12 (centres undefined) -27%
O=S(=O)(c1cccc2nonc12)N1CCN(c2cccc(Cl)c2)CC1 -0.1%
O=C(COc1ccc(Cl)cc1)NCCC1=CCCCC1 1.3%
c1ccc2c(C[n+]3csc4ccccc43)cccc2c1 -13.2%
COc1cc(C(=O)N2CCN(C/C=C/c3ccccc3)CC2)cc(OC)c1C -3.7%
O=C(COc1ccc2ccccc2c1)N1CCN(C(=O)c2cccs2)CC1 12.1%
Nc1nc(Br)c2ccccc2c1-c1ccc(F)cc1 -12.8%
C=CCn1c(COc2ccccc2)nnc1SCC(=O)NCC(=O)OCC -6.1%
O=C(Nc1ncc2c(n1)-c1ccccc1OC2)c1ccc(Cl)cc1 3.3%
COC(=O)Nc1sc2nc(C)cc(C)c2c1-n1cccc1 8.1%
Cc1ccc(-n2c(=O)cc(N3CCN(Cc4ccccc4)CC3)[nH]c2=O)cc1 -36.5%
CC1(C)CC(=O)C=C(NCCCNC2CCCCC2)C1 0%
COC(=O)C(NC(=O)c1ccc(OC)cc1)(Nc1ncc(S(=O)(=O)c2ccc([N+](=O)[O-])cc2)s1)C(F)(F)F (centres undefined) 10.1%
CCc1nc(C)ccc1OCC(=O)N(CC)CC 5.7%
Cc1cc(C)c2nc(NC(=O)c3ccc4c(c3)OCO4)sc2c1 9%
CN(C)c1ccnc(Oc2ccc(F)cc2)c1C#N -4.4%
O=C(NCCc1ccccc1)c1ccc(NC2=NC3CS(=O)(=O)CC3S2)cc1 (centres undefined) 0.8%
COc1cccc(/C=N/NC(=O)c2cccc([N+](=O)[O-])c2)c1OS(=O)(=O)c1ccc(C)cc1 1.2%
COc1ccc(OC)c(S(=O)(=O)Nc2ccccc2F)c1 -16.7%
COc1cc(OC)cc(C(=O)NC2CCN(C(=O)N3c4ccccc4Sc4ccccc43)CC2)c1 -1.1%
CCc1ccc(/C=N/NC(=O)c2ccc(OC3CCCC3)cc2)s1 0.3%
O=C(Nc1nnc(SCc2c(Cl)cccc2Cl)s1)C1CCCO1 (centres undefined) 6.6%
COc1cccc(NC(=O)Cc2ccc(C)cc2)c1 3.1%
CCOCc1nnc(NC(=O)CSc2ccc(C)cc2)s1 3.5%
O=C(CNC(=O)c1cc2c(s1)CCC2)Nc1ccccc1Br -43.6%
COc1ccc(S(=O)(=O)N2CCOCC2)c(C)c1C -1.9%
CSCCC(C(=O)NC1=NCCS1)N1C(=O)c2ccccc2C1=O (centres undefined) -15.1%
O=S(=O)(c1cnccc1N1CCN(/N=C/c2ccc(Br)cc2)CC1)N1CCCCC1 -15.8%
COc1ccc(C(F)(F)F)cc1N/C=C\c1nnnn1-c1ccc(C)cc1 7.9%
CCCc1ccc(-c2c(C)sc(NC(=O)c3ccnn3C)c2C#N)cc1 3.3%
Cc1cc(C)c([N+](=O)[O-])cc1-c1ccc(/C=N/NC(=O)c2nonc2N)o1 -17.6%
CCC(C)NC(=O)C1CCCN(C(=O)NC2CCCCC2)C1 (centres undefined) -6.5%
CC(=O)Nc1ccc(C(=O)CSc2nnc(Cc3ccccc3)o2)cc1 -5.2%
CC(=O)c1cn(CCCCCCCCCCn2cc(C(C)=O)c(=O)[nH]c2=O)c(=O)[nH]c1=O -1.7%
Cc1ccc(/C=N/NC(=O)C(NC(=O)c2ccccc2)c2n[nH]c(=O)c3ccccc23)cc1 (centres undefined) -3.6%
Cc1occc1C(=O)NNC(=S)NCC(C)C -8.5%
Nc1ccc(-c2sc(N)nc2-c2ccccc2)cc1 1.6%

inhibition, active:
Cc1ccc(-n2nc3c(c2NC(=O)c2ccc4c(c2)OCO4)CSC3)c(C)c1 36%
CC1(C)CC(=O)C=C(NCCCN2CCCC2=O)C1 99.7%
Cc1cccc(NC(=O)c2cc(N3C(=O)CCC3=O)ccc2Cl)n1 32.1%
COc1ccccc1C1C2=C(COC2=O)Nc2cc3c(cc21)OCO3 (centres undefined) 39.9%
O=C(CSc1nnc(Cn2cnc3ccccc32)o1)c1ccccc1 98.8%
COc1ccc(S(=O)(=O)Nc2ccc(F)cc2)c(C)c1C 74%
COc1ccc(/C=N/Nc2nc3ccccc3o2)cc1OC 45.9%
CCOCC(=O)Nc1sc2c(c1C(=O)OCC)CCCC2 31.1%
O=C(/C=C/Sc1ncn[nH]1)c1ccc(Cl)cc1 47.7%
Cc1cccc(NC(=O)CSc2nnc(CCCCCNC(=O)OC(C)(C)C)o2)c1C 55.4%
